Laboratory results reported in PubChem BioAssay AID624352 (Sanford-Burnham Center for Chemical Genomics, 2012).
Among all 360,000 compounds or so, about 2,600 (0.72%) were called active.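 How the source made its calls: active means inhibition of the luminescence signal of 40% or more relative to plate controls, in a single-dose primary screen at 18.75 µM; inactive means the rest.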 Many of the other results were omitted from the sample, so actives are more common in it than they were.

Assay: HIF-2a reporter inhibitors, primary screen, luminescence, 786-0 RCC cells (AID 624352)
Settings: 786-0 RCC cells HIF-2a reporter, luciferase luminescence, overnight; at 18.8 µM; hits give high values

inhibition, active:
Clc1ccc2nc(-c3ccccc3)nc(C(Cl)Cl)c2c1 57.1%
CCCc1[nH]nc2c1C(C1CC=CCC1)C(C#N)=C(N)O2 (stereo unspecified) 52.3%
Cc1coc2c(O)cc3c(c12)OC1(N2CCCCC2)C(=O)NCCCC31 (stereo unspecified) 56.7%
O=C(Nc1ccc2c(c1)OCCO2)C1CCCC1 41.3%
CCN(CC)CCCC(C)n1c2nc(=O)[nH]c(=O)c-2nc2cc(Cl)ccc21 (stereo unspecified) 70.8%
COc1ccc(-c2nc(-c3ccccc3)no2)c(OC)c1 58.9%
O=C(CN1CCN(C2CCS(=O)(=O)C2)CC1)N1N=C(c2ccc(Cl)cc2)CC1c1ccco1 (stereo unspecified) 47.5%
COC(=O)c1c(NC(=O)CCCC(=O)O)sc2c1CCCCC2 50.8%

inhibition, inactive:
Cc1cccc(NS(=O)(=O)c2ccc(C)c(C(=O)NCc3cccnc3)c2)c1 9.9%
COc1cc(C2C(C(=O)c3sc(C)nc3C)=C(O)C(=O)N2CCN(C)C)cc(OC)c1OC (stereo unspecified) 17.5%
CCOC(=O)c1nn(-c2ccccc2F)c2nc(Nc3ccccc3)cc(=O)n12 7.21%
CCOC(=O)/C(=C\c1ccc([N+](=O)[O-])cc1)C(=O)c1cc(C(C)=O)c(Nc2ccccc2)s1 8.67%
CC=CCn1c(SCCCc2ccccc2)nc2c1c(=O)[nH]c(=O)n2C 3.87%
CCOc1ccccc1NC(=O)C1CCCN(S(=O)(=O)c2ccccc2)C1 (stereo unspecified) 6.68%
COc1ccc(CN2CCNC(=O)C2CC(=O)N(C)Cc2ccccn2)cc1OC (stereo unspecified) 9.28%
CN1C(=O)[C@H]2[C@@H](/C=C/c3ccccc3)N3C(=O)CN(Cc4ccc(-c5ccccc5)cc4)C(=O)[C@@]3(C)[C@H]2C1=O -8.21%
Cc1n[nH]c(C)c1S(=O)(=O)N1CCCC(C(=O)Nc2ccc(Br)cc2)C1 (stereo unspecified) 10.9%
NC[C@H](Cc1ccccc1)NCCc1cc(C(F)(F)F)cc(C(F)(F)F)c1 8.13%
COCCNC(=O)c1ccccc1-c1nc(-c2ccccc2Cl)no1 -82.5%
C/C(Cc1ccccc1)=N\NC(=O)CNC(=O)c1cccc(Br)c1 14%
CC(C)OCCCNC(=O)CNC(=O)c1cccs1 -6.91%
CC1CC(=O)Nc2ccccc2N1C(=O)COc1ccc2cc(Br)ccc2c1 (stereo unspecified) 10.2%
CCc1ccc(CNC(=O)C2CC(=O)N(CCc3ccc(C)cc3)C2)cc1 (stereo unspecified) -8.53%
CC(C)=CCN1CCN(CCCc2ccccc2)CC1CCO (stereo unspecified) 16.8%
Cc1ccc(NC(=O)CCCNC(=O)c2ccc(Cl)cc2)cc1S(=O)(=O)N1CCOCC1 5.62%
CCNC(=O)C1(C)CCCN(C(=O)c2ccc3ccccc3n2)C1 (stereo unspecified) 3.52%
C=CCn1c(SCC(=O)NC(=O)Cc2ccccc2)nc2ccccc2c1=O 15.8%
CC(=O)Nc1ccc(NC(=O)[C@@H](NC(=O)c2cccc(C)c2)C(C)C)cc1 4.88%
Cc1nc(SCC(=O)c2ccccc2)c([N+](=O)[O-])[nH]1 8.52%
Cc1ccc(S(=O)(=O)N(C)C)cc1NC(=O)COC(=O)C1COc2ccccc2O1 (stereo unspecified) 3.99%
S=C(NC1CCCCC1)NN1CCOCC1 12.3%
CCN1CCCC1CNC(=O)c1ccc2c(c1)NC(=O)/C(=C\c1ccccc1F)S2 (stereo unspecified) -13.2%
C/C(=N\NS(=O)(=O)c1ccc(Cl)cc1)c1ccc(NC(=O)c2ccco2)cc1 -80.3%
c1ccc(-c2ccnc3nc(-n4cccc4)nn23)cc1 -8.27%
CC(C)NC(=O)Nc1cccc2c1O[C@H](CN(C)S(=O)(=O)c1cccs1)[C@@H](C)CN([C@H](C)CO)C2=O 12.7%
Cn1c(=O)c2ccccc2n(CC(=O)Nc2ccc3c(c2)OCCO3)c1=O 0.929%
Cc1cc(C)c(S(=O)(=O)N2CCOCC2)cc1C 16.4%
NS(=O)(=O)c1cccc(NC(=O)COC(=O)c2cc([N+](=O)[O-])ccc2N2CCCC2)c1 25.4%
C[C@@H]1NC(=O)c2cc([N+](=O)[O-])cc(F)c2NCCC[C@@H](C(N)=O)NC(=O)[C@H](CC(N)=O)NC1=O 9.38%
CC(=O)Nc1ccc(CC#N)cc1 18.5%
Cc1cc(CNC(=O)C2CCC(=O)N(CCc3ccc(Cl)cc3)C2)no1 (stereo unspecified) -9.67%
C[C@@H]1CN([C@H](C)CO)C(=O)CCCn2nncc2CO[C@@H]1CN(C)S(=O)(=O)c1cccc(C#N)c1 13.2%
O=C(/C=C/c1ccc([N+](=O)[O-])o1)NNC(=O)c1ccc(F)cc1 30.1%
Cc1ccc(N2CC(C(=O)N3CCC4(CC3)CC(=O)c3ccccc3O4)CC2=O)cc1C (stereo unspecified) 2.59%
Oc1ccc(CNc2ccccc2O)cc1 -142%
O=C(CNC(=O)c1cc(S(=O)(=O)N2CCOCC2)ccc1N1CCCC1)Nc1ccc(F)c(F)c1 3.34%
